This note sets out measurements from PubChem BioAssay (NCATS).

Assay [1] is described as follows: Primary qHTS for inhibitors of nuclear receptor binding SET domain protein 2 (NSD2) in an RCH-ACV wild type WT cells (2C) (AID 1645877). Also: nearly all actives have a fitted effect of over 70% in size. Also: potency is read from the fitted curve at half-maximal effect.
Assay [2] addresses Glutathione peroxidase 1 (Homo sapiens) (UniProt P07203). Put plainly: Primary qHTS Assay for Inhibitors of Recombinant Selenoprotein Glutathione Peroxidase 1 (GPX1) (AID 1845191). Also: nearly all actives have a fitted effect of over 65% in size. Put shortly:
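10 nM GPX1 + cpd, 30 min RT; start w/ 1 mM GSH, 0.5 mM cumene hydroperoxide, 0.5 mM NADPH, 100 nM GR, 0.01% BSA; buffer 50 mM Tris-HCl pH 7.5, 2 mM EDTA, 150 mM NaCl; Fl 340/450, 0 & 15 min.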

The target in assay [3] is Phospholipid hydroperoxide glutathione peroxidase GPX4 (Homo sapiens) (UniProt P36969). Put plainly: Primary qHTS Assay for Inhibitors of Recombinant Selenoprotein Glutathione Peroxidase 4 (GPX4) (AID 1845192). Also: nearly all actives have a fitted effect of over 65% in size. Put shortly: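 NADPH consumption, followed by fluorescence at 340/450 nm between 0 and 15 min, reports GPX4 activity via coupled glutathione reductase (100 nM). Enzyme 200 nM was pre-exposed to compound 30 min; 0.5 mM cumene hydroperoxide and 1 mM GSH served as substrates.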
Phospholipid hydroperoxide glutathione peroxidase GPX4 (Homo sapiens), sequence (P36969 whole entry, looked up): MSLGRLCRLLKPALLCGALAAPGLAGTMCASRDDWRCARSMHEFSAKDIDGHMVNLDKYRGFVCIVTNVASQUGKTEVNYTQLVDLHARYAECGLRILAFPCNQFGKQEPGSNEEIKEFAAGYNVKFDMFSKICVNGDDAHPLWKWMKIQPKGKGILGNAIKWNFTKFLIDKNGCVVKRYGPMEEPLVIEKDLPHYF
A general note: qHTS replaces the single test concentration by a dilution series.

Assay [4] addresses Luciferin 4-monooxygenase (Photinus pyralis) (UniProt P08659). Put plainly: Primary firefly luciferase (FLuc) qHTS assay for identification of artifact compounds. (AID 1845220). Also: nearly all actives have a fitted effect of over 60% in size. Also: potency is read from the fitted curve at half-maximal effect. Put shortly:
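Cell-free, 1536-well qHTS. Buffer pH 7.6 with 0.01% Tween-20 and 0.05% BSA; 10 uM D-luciferin, 10 uM ATP; 10 nM P. pyralis luciferase; luminescence after 5 min.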

Assay [5] is described as follows: Primary fluorescence-based thiol-reactive (MSTI) qHTS assay for identification of artifact compounds. (AID 1845221). Also: nearly all actives have a fitted effect of over 65% in size. Also: potency is read from the fitted curve at half-maximal effect. Put shortly:
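MSTI probe at 4 uM final in 2% DMSO/PBS pH 7.4; compounds, 1 h at room temperature in dark. Fluorescence Ex/Em 525/598 nm, normalised to Acetyl-MSTI and MSTI, fitted to 4-parameter Hill.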

The subject of assay [6] is Nanoluciferase (engineered Oplophorus gracilirostris luciferase). Put plainly: Primary Nanoluciferase (NLuc) qHTS assay for identification of artifact compounds. (AID 1845222). Also: series mostly up to about 54 µM. Put shortly: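 Compounds are pinned into diluted (1:55) conditioned medium of NLuc-expressing S16 cells and held 15 min at room temperature protected from light. Nano-Glo substrate follows, and luminescence is read 5 min later.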

Assay [7] can be described thus: Primary redox qHTS assay for identification of artifact compounds. (AID 1845223). Put shortly:
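Amplex Red (25 uM) and HRP (250 mU/mL) in HBSS, with compounds for 15 min, then 250 uM DTT for 30 min, room temperature, dark. Fluorescence 525/598 nm read; normalized to DMSO and 10 uM DA3003; Hill fit.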

Values without a mark were called inactive. Records with an inconclusive call do not appear. The source made the active and inactive calls. Calls follow the shape of the dose curve; as a rule, active = well fitted curve in the direction sought with a large enough effect; inconclusive = small, poorly fitted or top-dose-only effect, or another doubt; inactive = no such curve, though single readings can be large; an effect the other way counts as inactive or inconclusive.

Glutathione peroxidase 1 (Homo sapiens), sequence (P07203 whole entry, looked up): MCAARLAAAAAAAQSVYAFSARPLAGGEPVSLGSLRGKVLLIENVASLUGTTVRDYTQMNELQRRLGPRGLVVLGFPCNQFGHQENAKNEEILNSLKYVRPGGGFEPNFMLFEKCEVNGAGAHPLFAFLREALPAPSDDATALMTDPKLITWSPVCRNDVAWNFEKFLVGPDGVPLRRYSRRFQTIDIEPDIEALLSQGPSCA

Take `CC(=O)O[C@@H]1C[C@@H](OC(C)=O)C(C)(C)/C=C/[C@H](C)[C@H](OC(C)=O)[C@@]2(O)C[C@H](C)[C@H](OC(=O)c3ccccc3)[C@@H]2/C=C/1C`: the Potency result in assay [1], in assay [2], in assay [3], in assay [4], in assay [5] and in assay [6] was “inactive” throughout. In addition, in assay [7], the Potency entry is “inactive”.
`Cc1nc(C)c(-c2ccc(C3CCC(CC(=O)O)CC3)cc2)nc1C(N)=O` (stereo unspecified): the Potency entry in assay [1], in assay [2], in assay [3], in assay [4], in assay [5] and in assay [7] was “inactive” in each case.
Turning to `Cc1cccc(Oc2cnc(=O)[nH]c2)c1`, the Potency result in assay [1], in assay [2], in assay [3], in assay [4], in assay [5] and in assay [7] was “inactive” in each case.
For `COC(=O)CC(O)CC(O)/C=C/c1c(C)ccc2c1C(O)CC(C)C2` (stereo unspecified), the Potency result in assay [1], in assay [2], in assay [3], in assay [4], in assay [5] and in assay [7] was “inactive” each time.
`CCC(COC)n1nnc2c(Nc3ccc(OC)cc3C)nc(C)cc21` (stereo unspecified): the Potency entry in assay [1], in assay [2], in assay [3], in assay [4], in assay [5] and in assay [7] was “inactive” each time.
With `O=C(O)Cc1cn(C2OCC(O)C(O)C2O[C@@H]2O[C@H](CO)[C@@H](O)[C@H](O)[C@H]2O)c2ccccc12` (stereo partly specified), the Potency result in assay [1], in assay [2], in assay [3], in assay [4], in assay [5] and in assay [6] was “inactive” in each case. For the same molecule, the Potency result in assay [7] is “inactive”.
Take `O=C1NC(=O)C(c2cn(-c3ccccc3)nc2-c2ccc(F)cc2)N1` (stereo unspecified): the Potency result in assay [1], in assay [2], in assay [3], in assay [4], in assay [5] and in assay [7] was “inactive” throughout.
As for `C[C@H]1CC(=O)Nc2cccc(-c3cnn(C(C)(C)C)c3)c2N1`, the Potency result in assay [1], in assay [2], in assay [3], in assay [4], in assay [5] and in assay [7] was “inactive” each time.
For `O=C(O)c1cc2cccc([N+](=O)[O-])c2[nH]1`, the Potency entry in assay [1], in assay [2], in assay [3], in assay [4], in assay [6] and in assay [7] was “inactive” throughout. The Potency in assay [5] was 21200 nM (active).
On to `CC(=O)OC1CC2(C)C3=CCC4(C)C5C(O)C(O)C(C(C)C)C5(C)CCC4(C)C3CCC2C(C)(C)C1OC1OC(CO)C(O)C(O)C1O` (stereo unspecified), for which the Potency entry in assay [1], in assay [2], in assay [3], in assay [4], in assay [5] and in assay [6] was “inactive” throughout. For the same molecule, the Potency entry in assay [7] was “inactive”.
On to `N[C@H]1Cc2ccccc2N(O)C1=O`, for which the Potency in assay [1] is 12900 nM (active). Further, the Potency entry in assay [2], in assay [3], in assay [4], in assay [5], in assay [6] and in assay [7] was “inactive” in each case.
Take `CC12CCC(OC3OC(CO)C(O)C(OC4OC(CO)C(O)C(O)C4O)C3O)CC1CCC1C2CCC2(C)/C(=C3/COC(=O)C3)CCC12O` (stereo unspecified): the Potency entry in assay [1], in assay [2], in assay [3], in assay [4], in assay [5] and in assay [7] was “inactive” each time.
Turning to `CC1=C(C(=O)O)/C(=C/CO[C@@H]2O[C@H](COC(=O)/C=C/c3ccc(O)cc3)[C@@H](O)[C@H](O)[C@H]2O)C(O)C1` (stereo partly specified), the Potency result in assay [1], in assay [2], in assay [3], in assay [4], in assay [6] and in assay [7] was “inactive” in each case. In addition, the Potency in assay [5] was 1460 nM (active).
In the case of `Cc1ccc(NC(=O)Nc2cc(C(F)(F)F)ccc2F)cc1Nc1ccc2c(c1)NC(=O)/C2=C\c1ccc[nH]1`, the Potency is 20500 nM (active) in assay [1] and 1340 nM (active) in assay [5]. Moreover, the Potency entry in assay [2], in assay [3], in assay [4] and in assay [7] was “inactive” throughout.
Consider `C[C@H](Nc1ncnc2nc[nH]c12)c1cc2ccc(F)cc2nc1-c1ccccn1`, for which the Potency in assay [1] is 1180 nM (active). Moreover, the Potency entry in assay [2], in assay [3], in assay [4], in assay [5], in assay [6] and in assay [7] was “inactive” each time.
On to `CC1(C(=O)O)CCCC2(C)C3=CCC4CC3(CCC12)CC4CO` (stereo unspecified), for which the Potency result in assay [1], in assay [2], in assay [3], in assay [4], in assay [5] and in assay [6] was “inactive” in each case. Further, in assay [7], the Potency entry is “inactive”.
As for `Cc1cc(Cl)ccc1COc1ccnn1-c1cc(C(=O)O)ccn1`, the Potency entry in assay [1], in assay [2], in assay [3], in assay [4], in assay [5] and in assay [7] was “inactive” in each case.
For the molecule `Cc1ccc(S(=O)(=O)c2ccc([N+](=O)[O-])o2)cc1`, the results for the Potency in assay [1] and in assay [5] were 163 nM (active) and 10600 nM (active), respectively. The Potency result in assay [2], in assay [3], in assay [4] and in assay [7] was “inactive” in each case.
Regarding `Cc1oc2ccccc2c1CNC(=O)NCc1cccs1`, the Potency entry in assay [1], in assay [2], in assay [3], in assay [4], in assay [5] and in assay [7] was “inactive” in each case.
As for `CCOC(=O)c1cc(C#N)c(N2CCC(C(=O)NS(=O)(=O)Cc3ccccc3)CC2)nc1C`, the Potency entry in assay [1], in assay [2], in assay [3], in assay [4], in assay [5] and in assay [7] was “inactive” throughout.
For `COc1cc(/C=C/C=O)cc(OC)c1O[C@@H]1O[C@H](CO)[C@@H](O)[C@H](O)[C@H]1O`, the Potency entry in assay [1], in assay [2], in assay [3], in assay [4] and in assay [7] was “inactive” throughout. For the same molecule, in assay [5], the Potency was 14700 nM (active).
`COc1ccc(C(=O)Nc2ncc(-c3ccc(C(=O)O)cc3)s2)cc1`: the Potency in assay [1] is 1840 nM (active); in assay [4] it was 2690 nM (active). Also, the Potency entry in assay [2], in assay [3], in assay [5] and in assay [7] was “inactive” throughout.
On to `COC(=O)CCSCc1ccc(-c2onc(C)c2NC(=O)OC(C)c2ccccc2Cl)cc1` (stereo unspecified), for which the Potency result in assay [1], in assay [2], in assay [3], in assay [4], in assay [5] and in assay [7] was “inactive” throughout.
